Here are results for 9 compounds from PubChem BioAssay.

Active and inactive are the calls of the source. Unless noted, how the calls were made is not given here.

Assay [1] can be described thus: HepG2 liver cancer cell viability effects, profiling panel, resazurin fluorescence, 24 h, PK04 Diversity Set (AID 1172). The note with it: higher = more signal.
Assay [2] in a line: basal S. cerevisiae growth modulation, no modifier, primary screen, OD600, strain BY4716, 24 h, basal condition (AID 1173). The note with it: OD600, 24 h, higher = more signal, called active from +8 up or from −8 down.
The nature of assay [3]: MM1S myeloma cell viability, profiling panel, resazurin fluorescence, basal, 24 h, PK04 Diversity Set (AID 1174).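 Further: MM1S multiple myeloma cell line.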 The note with it: higher = more signal, called active from +8 up or from −8 down. On the technique in general: Alamar Blue is a resazurin reagent that responds to reducing activity.
Assay [4] has as its target Dihydroorotate dehydrogenase (quinone), mitochondrial (Plasmodium falciparum (isolate 3D7)) (UniProt Q08210). Briefly: PfDHODH enzyme inhibitors, primary screen, biochemical, C-terminal His tag, absorbance 600 nm (AID 1175).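 Further: recombinant parasite enzyme with a five histidine tag at its C terminus.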 The note with it: DCIP absorbance 600 nm, higher = more signal, called active from +8 up or from −8 down.
Assay [5] can be described thus: P. aeruginosa biofilm formation inhibitors, primary screen, strain PAO1, LB-PBS medium, absorbance 600 nm (AID 1176). The note with it: P. aeruginosa PAO1 growth/biofilm, A600, 12 h; higher = more signal.
Assay [6] in a line: S. cerevisiae RM11-1a growth modifiers, primary screen, strain RM11-1a, OD600, basal, 24 h (AID 1177).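 Further: cultures grown under basal conditions with no added stressor.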 The note with it: OD600, 24 h, higher = more signal, called active from +8 up or from −8 down.
Assay [7] can be described thus: E. coli acrAB mutant growth effects, primary screen, E. coli filamentation inducers, strain DRC39, OD650, 24 h (AID 1178).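 Further: growth measured as culture turbidity by optical density at 650 nm.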 To be noted: higher = more signal, called active from +8 up or from −8 down.
A short description of assay [8]: E. coli acrAB mutant growth effects, primary screen, E. coli filamentation inducers, strain DRC39, OD650, 48 h (AID 1179).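 Further: screen aims at cell division blockers that make cells filament.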 The note with it: E. coli DRC39 delta-acrAB growth, higher = more signal, called active from +8 up or from −8 down.
Assay [9] is described as follows: RPMI8226 myeloma cell viability, profiling panel, resazurin fluorescence, basal, 24 h, PK04 Diversity Set (AID 1180).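 Further: RPMI8826 multiple myeloma cell line at 5000 cells per well.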 The note with it: higher = more signal.
The target of assay [10] is E3 ubiquitin-protein ligase XIAP (Homo sapiens) (UniProt P98170). As to the kind of experiment: XIAP binders, primary screen, biophysical, small-molecule microarray, fluorescence 635 nm (AID 1181).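 Further: score merges 667 nm emission and signal to noise over triplicate slides.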 The note with it: small-molecule microarray binding, higher = more signal.
Chain of E3 ubiquitin-protein ligase XIAP (Homo sapiens) (P98170 whole entry, looked up): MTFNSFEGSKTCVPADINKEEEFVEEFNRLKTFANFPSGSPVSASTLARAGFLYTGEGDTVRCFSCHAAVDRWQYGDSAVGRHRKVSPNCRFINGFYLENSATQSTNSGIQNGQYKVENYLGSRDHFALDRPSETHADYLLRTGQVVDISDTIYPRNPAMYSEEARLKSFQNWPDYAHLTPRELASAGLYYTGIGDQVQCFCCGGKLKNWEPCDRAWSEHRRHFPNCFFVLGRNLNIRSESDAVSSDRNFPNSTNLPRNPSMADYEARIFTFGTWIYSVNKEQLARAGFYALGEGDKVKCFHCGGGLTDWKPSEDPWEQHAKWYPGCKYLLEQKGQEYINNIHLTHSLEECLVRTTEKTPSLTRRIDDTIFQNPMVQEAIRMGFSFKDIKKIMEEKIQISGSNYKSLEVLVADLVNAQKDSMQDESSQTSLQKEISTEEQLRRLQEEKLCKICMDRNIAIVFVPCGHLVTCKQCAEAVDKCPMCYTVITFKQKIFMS
The test system of assay [11] is XIP peptide (Xip251-270) binding. Briefly: small-molecule binders of XIP peptide, primary screen, biochemical, small-molecule microarray, fluorescence 635/667 nm, 0.1 µg/mL protein (AID 1182). The note with it: fluorescent protein binding, 635 nm, higher = more signal, called active from +8 up or from −8 down.
A further assay relates to XIP peptide (Xip251-270). Briefly: small-molecule binders of XIP peptide, primary screen, biochemical, small-molecule microarray, fluorescence 635/667 nm, 0.5 µg/mL protein (AID 1183). The note with it: small-molecule microarray binding, fluorescence 635 nm; higher = more signal.
A short description of assay [12]: Plasmodium falciparum growth inhibition, primary screen, strain 3D7, DAPI fluorescence, 100 nL (AID 1184).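 Further: parasites grown inside human red blood cells in medium with human serum.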 The note with it: P. falciparum 3D7 growth, 3 d, higher = more signal.
The target in assay [13] is Homeobox protein Hox-A13 (Mus musculus) (UniProt Q62424). As to the kind of experiment: inhibitors of HoxA13-DNA binding, primary screen, biochemical, fluorescence polarization, labeled oligonucleotide (AID 1185). The note with it: 15 min, higher = more signal, called active from +8 up or from −8 down. A general note: Polarisation of emitted light reports the rotation of a fluorescent probe.
Chain of Homeobox protein Hox-A13 (Mus musculus) (Q62424 whole entry, looked up): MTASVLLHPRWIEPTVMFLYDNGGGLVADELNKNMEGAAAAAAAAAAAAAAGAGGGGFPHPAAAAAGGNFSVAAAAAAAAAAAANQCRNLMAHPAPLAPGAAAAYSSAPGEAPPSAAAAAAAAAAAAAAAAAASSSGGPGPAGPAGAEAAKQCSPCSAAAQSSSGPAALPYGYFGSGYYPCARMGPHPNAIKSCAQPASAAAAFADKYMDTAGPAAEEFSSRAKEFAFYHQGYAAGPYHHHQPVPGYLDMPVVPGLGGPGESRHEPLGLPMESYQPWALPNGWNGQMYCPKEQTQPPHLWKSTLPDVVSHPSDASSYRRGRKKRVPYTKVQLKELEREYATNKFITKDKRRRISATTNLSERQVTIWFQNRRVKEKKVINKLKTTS

Assay [14] in a line: inhibitors of hydroxyurea-induced Chk1 phosphorylation, primary screen, imaging, HeLa, phospho-Chk1 antibody, percent positive cells (AID 1186). To be noted: hydroxyurea-induced phospho-Chk1 immunofluorescence imaging, higher = more signal.
Assay [15] is described as follows: inhibitors of hydroxyurea-induced Chk1 phosphorylation, primary screen, imaging, HeLa, phospho-Chk1 nuclear intensity (AID 1187). To be noted: hydroxyurea-induced phospho-Chk1 immunofluorescence imaging, higher = more signal.

Chain of Dihydroorotate dehydrogenase (quinone), mitochondrial (Plasmodium falciparum (isolate 3D7)) (Q08210 whole entry, looked up): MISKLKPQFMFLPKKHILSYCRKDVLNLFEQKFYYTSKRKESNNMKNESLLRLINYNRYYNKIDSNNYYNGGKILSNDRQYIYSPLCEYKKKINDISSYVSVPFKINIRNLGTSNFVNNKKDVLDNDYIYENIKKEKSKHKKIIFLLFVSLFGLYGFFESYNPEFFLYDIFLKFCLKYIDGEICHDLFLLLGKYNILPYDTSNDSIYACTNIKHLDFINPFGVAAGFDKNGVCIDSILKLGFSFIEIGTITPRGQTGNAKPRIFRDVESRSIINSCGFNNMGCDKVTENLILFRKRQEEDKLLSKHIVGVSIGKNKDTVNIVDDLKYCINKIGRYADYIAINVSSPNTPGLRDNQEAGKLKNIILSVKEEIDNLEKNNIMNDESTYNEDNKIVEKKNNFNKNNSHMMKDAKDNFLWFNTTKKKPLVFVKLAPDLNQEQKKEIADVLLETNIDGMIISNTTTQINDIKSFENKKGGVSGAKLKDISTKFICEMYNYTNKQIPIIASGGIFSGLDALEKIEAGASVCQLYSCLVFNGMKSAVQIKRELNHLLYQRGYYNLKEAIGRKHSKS

`CCOC(=O)c1cn(C[C@H](Cc2ccccc2)NC(=O)N[C@H](CO)CCc2oc(C(C)=O)c(C(=O)OC)c2C(=O)OC)nn1`: the z-score in assay [1] was -0.756; in assay [2] it was -2.76 (inactive); in assay [3], 0.225 (inactive); in assay [5], -0.227 (inactive); in assay [6], -0.669 (inactive); in assay [7], -0.124 (inactive). Further, the z-score in [8] is -0.356 (inactive); in assay [9], -0.458; in assay [12], -1.63; in assay [13], -2.67 (inactive); in [14] it was -0.107 (inactive); in [15], 0.432 (inactive). Moreover, the composite z-score in [4] is -3.55 (inactive); in assay [10], -0.0835; in assay [11], 0.534 (inactive); in the assay on XIP peptide (Xip251-270) it was 0.635.

Take `COC(=O)[C@H](Cc1ccc(O)cc1)N[C@@H](/C=C/C1CC1)[C@H](O)Cc1ccccc1`: the z-score in assay [1] was -0.752; in assay [2], -3.58 (inactive); in assay [3], -0.163 (inactive); in assay [5], -0.459 (inactive); in [6], 0.0871 (inactive); in [7], -0.396 (inactive). For the same compound, the z-score in assay [8] was -0.571 (inactive); in [9], 0.177; in assay [12], 1.55; in assay [13], -5.14 (inactive); in [14], 0.412 (inactive); in [15] it was 0.0577 (inactive). Moreover, the composite z-score in assay [4] was -0.23 (inactive); in [10], 0.85; in [11], -0.364 (inactive); with XIP peptide (Xip251-270), -0.0324.

As for `CC(C)C(=C=CC[C@H](O)c1ccccc1OCCO)C[C@H](O)c1cc(Cl)cc(Cl)c1O`, the z-score in assay [1] is 0.271; in assay [2], -5.59 (inactive); in assay [3], -0.702 (inactive); in assay [5] it was 0.731 (inactive); in [6], -0.17 (inactive); in assay [7], 0.215 (inactive). Also, the z-score in assay [8] was -0.0849 (inactive); in assay [9], -0.628; in assay [12], -1; in assay [13], -4.67 (inactive); in [14], 0.425 (inactive); in assay [15] it was 0.353 (inactive). For the same compound, the composite z-score was -2 (inactive) in assay [4], -0.0448 in [10], 0.35 (inactive) in [11] and 0.622 in the assay on XIP peptide (Xip251-270).

For the compound `CC(C)(C)OC(=O)CC[C@]1(C(=O)NCC(O)CO)N=C(c2ccc(OCCCO)cc2)O[C@H]1c1ccccc1N=[N+]=[N-]` (some centres undefined), the z-score in assay [1] was -0.108; in assay [2] it was -0.66 (inactive); in assay [3], -1.58 (inactive); in assay [5], 0.948 (inactive); in assay [6], -0.134 (inactive); in assay [7], -0.0029 (inactive). Further, the z-score in assay [8] is 0.0611 (inactive); in assay [9], -0.288; in assay [12] it was -1.45; in [13] it was -4.51 (inactive); in assay [14], 0.0505 (inactive); in [15], 0.259 (inactive). Further, the composite z-score in [4] was -0.955 (inactive); in assay [10], -0.0018; in assay [11], 3.52 (inactive); in the assay on XIP peptide (Xip251-270), 0.811.

For the compound `COc1ccc([Si](C)(C)[C@@H]2[C@@H](CC(=O)N3CCC[C@H]3CO)O[C@]3(C(=O)N(Cc4cccc(N5CCCCC5=O)c4)c4ccccc43)[C@H]2C)cc1`, the z-score in assay [1] is -1.26; in assay [2], -0.51 (inactive); in assay [3], -2 (inactive); in assay [5], 0.319 (inactive); in assay [6], 0.625 (inactive); in assay [7], 0.894 (inactive). Moreover, the z-score is 0.6 (inactive) in assay [8]; -2.68 in [9]; -1.26 in assay [12]; -2.93 (inactive) in assay [13]; -0.515 (inactive) in assay [14]; 0.336 (inactive) in assay [15]. Also, the composite z-score in assay [4] is -0.877 (inactive); in [10], 0.0167; in assay [11], 2.84 (inactive); in the assay with XIP peptide (Xip251-270) it was 0.799.

In the case of `COc1ccc([Si](C)(C)[C@H]2[C@H](CCO)O[C@@]3(C(=O)N(Cc4ccc(NC(=O)[C@H](C)O)cc4)c4ccccc43)[C@@H]2C)cc1`, the z-score in assay [1] is -4.93; in [2], 0.532 (inactive); in [3], -8.02 (active); in [5] it was -0.753 (inactive); in [6] it was 3.05 (inactive); in assay [7], -0.106 (inactive). The z-score in assay [8] is -0.802 (inactive); in [9], -6.21; in assay [12] it was -2.7; in [13] it was -4.86 (inactive); in assay [14], -0.704 (inactive); in assay [15], -0.43 (inactive). Also, the composite z-score in assay [4] was -0.0575 (inactive); in assay [10], -0.0592; in [11] it was 3.4 (inactive); in the assay with XIP peptide (Xip251-270), 0.596.

For `CCCCCC1=C2CNC(Cc3ccccc3)(C(=O)OC)C=C2C(C)C1=O` (centres undefined), the z-score in [1] is -1.19; in assay [2], 1.36 (inactive); in assay [3], -1.79 (inactive); in assay [5], 0.026 (inactive); in [6], 0.546 (inactive); in [7] it was -0.767 (inactive). For the same compound, the z-score in assay [8] was -0.217 (inactive); in assay [9], -1.5; in assay [12] it was -0.662; in assay [13], -8.44 (active); in assay [14], 1.14 (inactive); in [15], 0.846 (inactive). Further, the composite z-score was -0.461 (inactive) in [4], -0.138 in assay [10], -0.186 (inactive) in [11] and 0.247 in the assay on XIP peptide (Xip251-270).

With `C=C(COC)C(=O)CC[C@@H](OC(C)=O)c1ccccc1OCCO`, the z-score in [1] is 0.463; in [2] it was -0.947 (inactive); in [3], -0.851 (inactive); in [5], 0.166 (inactive); in assay [6], -1.56 (inactive); in assay [7], 0.661 (inactive). Besides, the z-score in assay [8] was -0.061 (inactive); in [9], -1.09; in assay [12], -2.06; in assay [13] it was -5.01 (inactive); in assay [14] it was 0.374 (inactive); in assay [15], 0.77 (inactive). Besides, the composite z-score is -1.34 (inactive) in [4], -0.102 in [10], 0.0063 (inactive) in assay [11] and 0.522 in the assay with XIP peptide (Xip251-270).

Turning to `CCOc1cc(C(O)C2C=CC3C(=O)N(c4ccccc4)C(=O)C3N2Nc2ccccc2F)ccc1O` (centres undefined), the z-score is -1.42 in assay [1]; -3.57 (inactive) in [2]; -0.454 (inactive) in [3]; 0.931 (inactive) in assay [5]; 1.78 (inactive) in assay [6]; -0.223 (inactive) in [7]. The z-score was -0.541 (inactive) in assay [8]; -0.318 in [9]; -0.0969 in assay [12]; -3.71 (inactive) in assay [13]; -0.379 (inactive) in [14]; -0.304 (inactive) in assay [15]. For the same compound, the composite z-score is 0.717 (inactive) in [4], -0.273 in [10], 1.11 (inactive) in assay [11] and -0.213 in the assay on XIP peptide (Xip251-270).
